# PubChem BioAssay
# Values joined by “and” are separate entries in the source; they are usually repeats but may differ in a detail not shown here. Equal entries are not always repeated. More than one record can exist for a structure, and the calls need not agree. Active and inactive are the calls of the source. Unless noted, how the calls were made is not given here.
# Columns and labels:
# [1] = test system: Hepatitis C virus NS3 helicase; assay: HCV NS3 helicase inhibitors, primary screen, biochemical, fluorescence polarization, NIH Clinical Collection (AID 743270); details: NS3 helicase binding to Cy5-dT15 DNA, stronger effect = higher value, concentration not given here
# [2] = molecular target: Single-stranded DNA-binding protein (Escherichia coli (strain K12)) (UniProt P0AGE0); assay: E. coli SSB displacement from DNA, counter-screen for HCV NS3 helicase inhibitor project, biochemical, fluorescence polarization, NIH Clinical Collection (AID 743271; in the data active means inhibition above about 28%); details: stronger effect = higher value, concentration not given here
# [3] = fluorescence interference in NS3h assay format, artefact control for HCV NS3 helicase inhibitor project, biochemical, NIH Clinical Collection (AID 743272); details: fluorescence interference counterscreen, stronger effect = lower value;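 further: HCV NS3 helicase with a Cy5 labelled single stranded DNA probe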
# [4] = stimulators of nuclear beta-catenin in C2C12, primary screen, imaging, WNT3A-conditioned medium, mouse C2C12, NPC library (AID 1117326; in the data active means nuclear beta-catenin stimulation mostly above about 4.2%, no sharp cut-off; inactive means mostly below about 10%); details: stronger effect = higher value
# [5] = stimulators of insulin release from INS-1E, primary screen, cell-based, 5 mM glucose, NPC library (AID 1117329;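 active means compound raises insulin release from rat beta cells at 5 mM glucose, no numeric limit stated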); details: rat INS-1E insulin secretion, at 10 µM, stronger effect = higher value
# [6] = growth inhibition of GSK3B-pretreated HCT116 cells – cell-based, CellTiter-Glo, 0.2 to 20 µM (AID 1117336;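 active means compounds lowering colon cancer cell viability after pretreatment blocking the GSK3B kinase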); details: HCT116 viability after GSK3B inhibitor, at 20 µM, stronger effect = higher value
# [7] = inhibition of endothelial tube formation, primary screen, imaging, VEGF stimulated, CD31 staining, tube area, NPC library (AID 1117340;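 active means compound that reduces growth-factor-driven endothelial tube area in a mixed cell culture, no cutoff stated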); details: VEGF-stimulated ADSC/ECFC co-culture, at 10 µM, stronger effect = higher value
# [8] = glucagon-like peptide 1 release enhancers, primary assay, NCI-H716 cell line, NPC library (AID 1117341;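 active means compound raises GLP1 secretion from the human gut endocrine cells, with no numeric limit stated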); details: NCI-H716 cells, at 10 µM, stronger effect = higher value
# [9] = HCT116 colon cancer cell growth inhibition, primary screen, CellTiter-Glo luminescence, NPC library (AID 1117342;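 active means compounds that lower survival of HCT116 colon cancer cells in the luminescence readout, no numeric limit stated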); details: at 20 µM (top of the series)
# [10] = CellTiter-Glo luminescent readout of SW480 viability loss, NPC library primary (AID 1117343;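 active means compounds that lower viability of the colon cancer cells in the luminescence readout, with no numeric limit stated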); details: CellTiter-Glo luminescence; at 20 µM (top of the series)
# [11] = decreased DLD-1 cellular survival, CellTiter-Glo luminescent readout, NPC compound collection, primary HTS (AID 1117346;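 active means compounds that lower survival of DLD-1 colon cancer cells in the luminescence readout, no cutoff given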); details: DLD-1 viability, CellTiter-Glo luminescence; at 20 µM (top of the series)
# [12] = molecular target: 6-phosphogluconate dehydrogenase, decarboxylating (Homo sapiens) (UniProt P52209); assay: 6PGD enzyme inhibitors, primary screen, biochemical, human, recombinant enzyme, NADPH absorbance (AID 1159550;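 active means at least 20% inhibition of 6-phosphogluconate dehydrogenase activity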); details: recombinant 6PGD, NADPH absorbance 341 nm; at 10 µM; stronger effect = higher value
# [13] = differential killing of epithelial or mesenchymal cells, primary screen, imaging, PC-3E GFP, TEM4-18 mCherry, co-culture (AID 1345086;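 active means compounds killing one labelled cell type while sparing the other, by normalised counts and ratio limits, not self-fluorescent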;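 further: cells exposed to compound for 72 h before imaging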;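 on red/green cell ratio (normalised): normalised mesenchymal count divided by normalised epithelial count so high means epithelial killing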); details: imaging cell counts, at 1 µM
# [14] = survival rescue of mitochondrial mutant cells in low glucose, primary screen, MELAS cybrids, Rieske KO mouse fibroblasts, CellTiter-Glo (AID 1508586;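 active means mean z-score across replicates of 1.96 or higher in either the MELAS or the Rieske mutant cell line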;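 further: z relative to plate mean and SD of compound and empty wells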)
# [15] = molecular target: NAD(+) hydrolase SARM1 (Homo sapiens) (UniProt Q6SZW1); assay: SARM1 TIR NADase inhibitors, cell lysate, NAD-Glo luminescence (AID 1508614;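 active means compound whose remaining NAD level is above about 45 nM, limit read from the data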); details: SAM-TIR HEK293T lysate NADase, at 1 µM, stronger effect = higher value
# [16] = molecular target: Mitogen-activated protein kinase 7 (Homo sapiens) (UniProt Q13164); assay: ERK5 transactivation activators in reporter cells, primary screen, cell-based, HTS (AID 1508626;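 active means luciferase signal above three times the same-plate solvent-only control wells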;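 further: luciferase driven by Gal4-ERK5 fusion binding five Gal4 sites before minimal TATA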); details: HeLa Gal4-ERK5 transactivation, 18 h, at 5 µM, stronger effect = higher value
# [17] = sensitizers of A549 cells to miR-34 induction, primary screen, imaging, A549 dox-inducible miR-34, nuclei and caspase counts (AID 1347080;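 active means compounds whose cell count with miR-34 switched on is under 0.7 times the count with it off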); details: A549 miR-34 inducible, Hoechst nuclei count, 48 h
# [18] = test system: F380Y; assay: modulators of BK channel variants, profiling panel, selectivity assay, cell-based, U2OS BacMam, thallium flux, beta subunits (AID 1259406;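 active means thallium flux through the channel raised or lowered by more than 3 SD from vehicle-only wells, actives on both sides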;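 further: initial slope of Thallos dye fluorescence rise after thallium is added; log ratio against the mean of 0.3% DMSO vehicle wells on the same plate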); details: at 30 µM
# [19] = test system: F380Y/beta2Delta; assay: as above; details: at 30 µM
# [20] = molecular target: Calcium-activated potassium channel subunit alpha-1 (Homo sapiens) + Leucine-rich repeat-containing protein 26 (Homo sapiens) (UniProt Q12791+Q2I0M4); assay: as above; details: F380Y/Slo1WT/gamma1, at 30 µM
# [21] = MELAS cybrid survival, CellTiter-Glo 48 h, stronger effect = higher value
# [22] = Rieske KO mouse fibroblast survival, CellTiter-Glo 72 h
# [23] = stronger effect = lower value, cell number ratio, induced over uninduced
# [24] = measured here: relative caspase fold change +Dox/-Dox
# [25] = measured here: total cells with miR-34 induction, stronger effect = lower value
# [26] = measured here: total cells without miR-34 induction
# NAD(+) hydrolase SARM1 (Homo sapiens), sequence (Q6SZW1 whole entry, looked up, the tested form may be a part): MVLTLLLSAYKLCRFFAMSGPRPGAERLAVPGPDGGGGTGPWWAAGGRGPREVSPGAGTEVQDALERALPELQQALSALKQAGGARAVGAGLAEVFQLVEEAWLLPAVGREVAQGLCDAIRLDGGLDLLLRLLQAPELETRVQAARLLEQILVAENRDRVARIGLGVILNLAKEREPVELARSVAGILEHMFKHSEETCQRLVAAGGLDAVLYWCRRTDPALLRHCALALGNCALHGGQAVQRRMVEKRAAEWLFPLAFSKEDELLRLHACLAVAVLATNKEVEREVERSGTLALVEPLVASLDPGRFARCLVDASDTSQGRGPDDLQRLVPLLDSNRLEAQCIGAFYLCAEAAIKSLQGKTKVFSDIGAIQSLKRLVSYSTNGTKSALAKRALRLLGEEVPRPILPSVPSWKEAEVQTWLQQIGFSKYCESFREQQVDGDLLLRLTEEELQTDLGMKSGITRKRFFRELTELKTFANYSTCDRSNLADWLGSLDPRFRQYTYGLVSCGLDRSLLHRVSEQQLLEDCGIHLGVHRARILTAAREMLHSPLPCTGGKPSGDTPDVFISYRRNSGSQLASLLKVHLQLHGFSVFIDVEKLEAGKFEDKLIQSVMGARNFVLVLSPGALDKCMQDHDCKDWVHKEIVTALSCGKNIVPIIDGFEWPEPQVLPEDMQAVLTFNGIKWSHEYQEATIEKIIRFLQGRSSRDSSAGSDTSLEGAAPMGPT
# Mitogen-activated protein kinase 7 (Homo sapiens), sequence (Q13164 whole entry, looked up, the tested form may be a part): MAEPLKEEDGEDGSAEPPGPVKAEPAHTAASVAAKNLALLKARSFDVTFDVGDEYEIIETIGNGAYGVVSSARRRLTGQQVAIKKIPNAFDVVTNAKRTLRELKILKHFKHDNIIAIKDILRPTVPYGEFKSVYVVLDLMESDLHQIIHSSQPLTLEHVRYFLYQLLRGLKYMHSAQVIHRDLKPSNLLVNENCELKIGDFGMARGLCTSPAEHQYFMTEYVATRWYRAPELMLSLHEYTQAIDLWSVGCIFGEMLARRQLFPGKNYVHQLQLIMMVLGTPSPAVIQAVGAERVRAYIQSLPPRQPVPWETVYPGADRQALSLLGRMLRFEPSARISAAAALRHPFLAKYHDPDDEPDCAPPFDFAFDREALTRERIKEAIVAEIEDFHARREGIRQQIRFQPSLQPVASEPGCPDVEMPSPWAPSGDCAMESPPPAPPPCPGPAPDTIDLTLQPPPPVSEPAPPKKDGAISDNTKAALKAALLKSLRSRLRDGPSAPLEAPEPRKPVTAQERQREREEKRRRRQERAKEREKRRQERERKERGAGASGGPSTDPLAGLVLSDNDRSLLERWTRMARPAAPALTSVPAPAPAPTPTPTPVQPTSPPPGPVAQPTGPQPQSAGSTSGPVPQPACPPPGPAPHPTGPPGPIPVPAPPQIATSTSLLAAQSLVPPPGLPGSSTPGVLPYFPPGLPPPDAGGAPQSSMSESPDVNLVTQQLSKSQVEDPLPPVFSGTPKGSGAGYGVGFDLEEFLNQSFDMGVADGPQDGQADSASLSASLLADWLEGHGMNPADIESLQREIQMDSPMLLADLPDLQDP
# 6-phosphogluconate dehydrogenase, decarboxylating (Homo sapiens), sequence (P52209 whole entry, looked up): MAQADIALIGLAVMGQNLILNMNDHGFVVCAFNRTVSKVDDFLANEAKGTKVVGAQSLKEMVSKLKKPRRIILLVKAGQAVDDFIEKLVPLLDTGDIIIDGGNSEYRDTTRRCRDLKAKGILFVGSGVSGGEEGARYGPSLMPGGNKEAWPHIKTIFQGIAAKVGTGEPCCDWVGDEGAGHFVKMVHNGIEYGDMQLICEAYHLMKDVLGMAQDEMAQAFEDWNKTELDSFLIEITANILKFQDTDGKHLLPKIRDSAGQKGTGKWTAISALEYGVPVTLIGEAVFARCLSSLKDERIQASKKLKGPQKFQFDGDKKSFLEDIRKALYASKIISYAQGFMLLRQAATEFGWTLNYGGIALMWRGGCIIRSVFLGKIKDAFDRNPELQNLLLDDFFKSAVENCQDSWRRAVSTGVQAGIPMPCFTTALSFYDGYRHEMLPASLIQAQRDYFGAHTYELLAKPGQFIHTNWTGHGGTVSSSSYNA
# Calcium-activated potassium channel subunit alpha-1 (Homo sapiens) + Leucine-rich repeat-containing protein 26 (Homo sapiens), sequence (Q2I0M4 whole entry, looked up, one chain of several): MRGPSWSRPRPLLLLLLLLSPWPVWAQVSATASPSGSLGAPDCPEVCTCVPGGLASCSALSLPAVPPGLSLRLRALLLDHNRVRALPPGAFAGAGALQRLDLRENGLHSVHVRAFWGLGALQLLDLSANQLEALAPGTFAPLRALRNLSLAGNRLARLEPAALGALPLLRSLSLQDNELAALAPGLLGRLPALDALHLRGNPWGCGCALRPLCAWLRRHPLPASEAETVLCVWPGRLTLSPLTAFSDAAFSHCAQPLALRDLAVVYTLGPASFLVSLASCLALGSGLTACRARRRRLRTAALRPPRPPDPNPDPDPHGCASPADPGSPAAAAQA
structure (smiles),measurement,setting,value
OCCN(CCO)c1nc(N2CCCCC2)c2nc(N(CCO)CCO)nc(N3CCCCC3)c2n1,inhibition,[1],2.27% (inactive)
same,inhibition,[2],5.62% (inactive)
same,fluorescence ratio,[3],0.85 (inactive)
same,nuclear beta-catenin stimulation,[4]; at 10 µM,0.7% (inactive)
same,nuclear beta-catenin stimulation,"[4]; stimulation, at 2 µM",1.8%
same,insulin secretion stimulation,[5],0.7% (inactive)
same,viability decrease,[6],20.5% (inactive)
same,tube area decrease,[7],8.6% (inactive)
same,GLP1 secretion stimulation,[8],8% (inactive)
same,inhibition of viability,[9],61.4% (active)
same,viability decrease (inhibition),[10],41.1% (inactive)
same,viability decrease (inhibition),[11],4.3% (inactive)
same,inhibition,[12],11% (inactive)
same,red/green cell ratio (normalised),"[13]; actives lie on both sides, counts scaled to control wells, 1 = unselective",1.08 (inactive)
same,normalised cell number,[13]; measured here: epithelial PC-3E GFP cell survival,1.13
same,normalised cell number,[13]; measured here: mesenchymal TEM4-18 mCherry cell survival,1.22
same,z-score,[14]; [21],-0.622 (inactive) and 4.01 (active) and 2.55 (active)
same,z-score,[14]; [22],-0.0206 and -0.634 and 4.9
same,remaining NAD,[15],10 nM (inactive)
same,luciferase signal,[16],136 AU (inactive)
C[C@@H]1C[C@H]2[C@@H]3CCC4=CC(=O)C=C[C@]4(C)[C@@]3(F)[C@@H](O)C[C@]2(C)[C@@]1(O)C(=O)CO,inhibition,[1],-3.18% (inactive)
same,inhibition,[2],0.29% (inactive)
same,fluorescence ratio,[3],1 (inactive)
same,nuclear beta-catenin stimulation,[4]; at 10 µM,-0.3% (inactive)
same,nuclear beta-catenin stimulation,"[4]; stimulation, at 2 µM",-1.3%
same,insulin secretion stimulation,[5],8.4% (inactive)
same,viability decrease,[6],-0.1% (inactive)
same,tube area decrease,[7],-12.9% (inactive)
same,GLP1 secretion stimulation,[8],4.4% (inactive)
same,inhibition of viability,[9],-7% (inactive)
same,viability decrease (inhibition),[10],-0.8% (inactive)
same,viability decrease (inhibition),[11],5.8% (inactive)
same,inhibition,[12],0.502% (inactive)
same,fold change,[17]; [23],0.906 (inactive) and 0.84 (inactive) and 0.875 (inactive)
same,fold change,[17]; [24],1.6 and 0.779 and 1.31
same,cell count,[17]; [25],7720 and 3310 and 7020
same,cell count,[17]; [26],8520 and 3940 and 8020
same,z-score,[14]; [21],0.843 (inactive)
same,z-score,[14]; [22],0.569
same,remaining NAD,[15],10 nM (inactive)
same,luciferase signal,[16],100 AU (inactive)
same,log fold change Tl+ flux,[18],0.096 (inactive)
same,log fold change Tl+ flux,[19],-0.01 (inactive)
same,log fold change Tl+ flux,[20],0.0359 (inactive)
CC[C@]1(O)C[C@@H]2CN(CCc3c([nH]c4ccccc34)[C@@](C(=O)OC)(c3cc4c(cc3OC)N(C)[C@H]3[C@@](O)(C(=O)OC)[C@H](OC(C)=O)[C@]5(CC)C=CCN6CC[C@]43[C@@H]65)C2)C1,nuclear beta-catenin stimulation,[4]; at 10 µM,78.2% (active) and 46.4% (active)
same,nuclear beta-catenin stimulation,"[4]; stimulation, at 2 µM",49.7% and 61.6%
same,insulin secretion stimulation,[5],5.8% (inactive) and 3.65% (inactive)
same,viability decrease,[6],84.6% (active) and 97.7% (active)
same,tube area decrease,[7],108% (active) and 104% (active)
same,GLP1 secretion stimulation,[8],-1.3% (inactive) and 5.9% (inactive)
same,inhibition of viability,[9],79.8% (active) and 74.2% (active)
same,viability decrease (inhibition),[10],89.7% (active) and 76.2% (active)
same,viability decrease (inhibition),[11],84.7% (active) and 75.3% (active)
same,fold change,[17]; [23],1.08 (inactive)
same,fold change,[17]; [24],0.797
same,cell count,[17]; [25],794
same,cell count,[17]; [26],738
same,remaining NAD,[15],10 nM (inactive)
same,luciferase signal,[16],72 AU (inactive)
CC1(C)O[C@@H]2C[C@H]3[C@@H]4CCC5=CC(=O)C=C[C@]5(C)[C@@]4(F)[C@@H](O)C[C@]3(C)[C@]2(C(=O)CO)O1,inhibition,[1],-0.45% (inactive)
same,inhibition,[2],4.1% (inactive)
same,fluorescence ratio,[3],0.99 (inactive)
same,nuclear beta-catenin stimulation,[4]; at 10 µM,-0.5% (inactive)
same,nuclear beta-catenin stimulation,"[4]; stimulation, at 2 µM",3.8%
same,insulin secretion stimulation,[5],3.4% (inactive)
same,viability decrease,[6],21.8% (inactive)
same,tube area decrease,[7],0.2% (inactive)
same,GLP1 secretion stimulation,[8],-1% (inactive)
same,inhibition of viability,[9],8.4% (inactive)
same,viability decrease (inhibition),[10],34.9% (inactive)
same,viability decrease (inhibition),[11],-6.5% (inactive)
same,inhibition,[12],10.8% (inactive)
same,fold change,[17]; [23],0.992 (inactive)
same,fold change,[17]; [24],0.777
same,cell count,[17]; [25],7390
same,cell count,[17]; [26],7450
same,remaining NAD,[15],10 nM (inactive)
same,luciferase signal,[16],36 AU (inactive)
same,log fold change Tl+ flux,[18],0.0424 (inactive)
same,log fold change Tl+ flux,[19],-0.014 (inactive)
same,log fold change Tl+ flux,[20],0.106 (active)
